Measurements published in PubChem BioAssay (NCI).
“And” between values parts separate entries of the source, which are not always exact repeats. Equal entries are not always repeated. This is part of a sample that, as a whole, favours compounds with a hit. Of some 83,000 tested, about 20% had one in any assay.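 Percent growth is the endpoint: 0 to 100 indicates growth inhibition (40 means 60% inhibition), 0 means no net growth, and negative values indicate cell death.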 The source made the active and inactive calls. The calls were made as follows: active = growth percent below 10; inactive = the rest.

System: MDA-MB-468 breast
Assay: NCI-60 one-dose screen, 48 h (100 = growth as untreated, 0 = no growth, -100 = all killed)
Details: 10 µM unless noted

| SMILES | growth |
| --- | --- |
| O=[N+]([O-])c1ccc(-c2nnc(SCc3ccc(O)c4ncccc34)o2)cc1 | 16.2% (inactive) |
| COc1cccc(NC(=O)c2sc3nc(C)c(C(=O)c4ccccc4)cc3c2N)c1 | 62.1% (inactive) |
| O=C1CC(=O)N(c2ccccc2)O1 | 105% (inactive) |
| CC(C)(C(=O)c1cccnc1)c1cccnc1 | 96.4% (inactive) and 96.1% (inactive) |
| CCCn1cnc2c(c1=N)C(c1ccc(F)cc1)c1sc3c(CC)cccc3c1O2 (centres undefined) | -47.9% (active) |
| CC(=O)c1nn(-c2ccccc2)/c(=N/N=Cc2cn(-c3ccccc3)nc2-c2cc3ccccc3oc2=O)s1 | 103% (inactive) |
| O=C1/C(=C/c2ccccc2)CN(C(=O)c2cccnc2)C/C1=C\c1ccccc1 | -49.2% (active) |
| Cc1ccc2nc(-c3ccc(-n4on4-c4ccc(/C=C/c5ccc(-n6on6-c6ccc(-c7nc8ccc(C)cc8s7)cc6)cc5S(=O)(=O)O)c(S(=O)(=O)O)c4)cc3)sc2c1 | 114% (inactive) |
| COc1cccc(NC2=CC(=O)C(C)=C(C)C2=O)c1 | 25.8% (inactive) |
| CNC1=C([N+](=O)[O-])C(c2ccc(OC)cc2)C(C#N)=C(c2cccs2)O1 (centres undefined) | 117% (inactive) |
| C=CCn1c(SCC(=O)Nc2ccc(/C(C)=N\O)cc2)nnc1-c1cc(-c2ccc(OC)cc2)nc2ccccc12 | 17.3% (inactive) |
| CN1C(=O)N(C)C2C1NC(=S)N2/N=C/C=C/c1ccccc1[N+](=O)[O-] (centres undefined) | 6.39% (active) |
| Clc1ccc2c(NCCCN3CCN(c4nc(N5CCOCC5)nc5ccccc45)CC3)ccnc2c1 | -74.3% (active) |
| O=C1Nc2ccc(Cl)cc2/C1=N/c1nc(-c2ccc(Cl)cc2)cs1 | -18% (active) |
| CCCCCCCCOC(=O)CC[C@@H](C)[C@H]1CC[C@H]2[C@@H]3[C@H](OC(=O)CCN)C[C@@H]4C[C@H](OC(=O)CCN)CC[C@]4(C)[C@H]3C[C@H](OC(=O)CCN)[C@]12C | 3.95% (active) |
| COC(=O)c1ccc([N+](=O)[O-])c(C)c1 | 102% (inactive) |
| CC(C)(C)OC(=O)N1C(=O)c2c(c3c4ccccc4[nH]c3c3ccc4ccccc4c23)C1=O | 75.6% (inactive) |
| CCCCCCCCCCCC[n+]1ccccc1 | -23.6% (active) |
| CCCCC[C@H]1C/C=C2/C(=O)C(Cl)=C[C@@H]2C/C=C\CCCC(=O)O[C@@H](CCCCC)C/C=C2/C(=O)C(Cl)=C[C@@H]2C/C=C\CCCC(=O)O1 | -46% (active) |
| CC[C@@H](C(=O)[C@@H](C)[C@@H](O)[C@H](C)[C@@H]1O[C@@H]([C@@H](CC)C(=O)N(CC)CC)CC[C@@H]1C)C1O[C@]2(C=CC(=O)[C@]3(CC[C@@](C)([C@H]4CC[C@](O)(CC)[C@H](C)O4)O3)O2)[C@H](C)C[C@@H]1C (some centres undefined) | -12.9% (active) |
| CCOC(=O)c1sc(N)nc1-c1ccccc1 | 97.4% (inactive) |
| O=C(Nc1cccc(Cl)c1)c1cc(Cl)ccc1O | -1.28% (active) |
| O=C(Nc1ccncc1)C(=O)c1cn(S(=O)(=O)c2cccc3ccccc23)c2ccccc12 | 19.5% (inactive) |
| Cc1ccc(-c2nn(CC(=O)N3CCOCC3)c(N)c2C#N)cc1 | 104% (inactive) |
